Data on two molecules can be found in the supplement of paper PMC11732987, “Enantioselective OTUD7B fragment discovery through chemoproteomics screening and high-throughput optimisation” (Communications Chemistry, 2025).

What all share (assay): log2 ratio of Biotin-Ahx-Ub-VS probe labelling (fragment/DMSO); higher = less target engagement (more negative = stronger competition), active = hit call of the paper (q ≤ 0.05, log2 ratio ≤ -1)
Settings in all cases: compound concentration: 200 uM; treatment time: 3 h

One assay concerns the target T1, ALG13 (UniProt Q9NP73).
T1 sequence (whole entry): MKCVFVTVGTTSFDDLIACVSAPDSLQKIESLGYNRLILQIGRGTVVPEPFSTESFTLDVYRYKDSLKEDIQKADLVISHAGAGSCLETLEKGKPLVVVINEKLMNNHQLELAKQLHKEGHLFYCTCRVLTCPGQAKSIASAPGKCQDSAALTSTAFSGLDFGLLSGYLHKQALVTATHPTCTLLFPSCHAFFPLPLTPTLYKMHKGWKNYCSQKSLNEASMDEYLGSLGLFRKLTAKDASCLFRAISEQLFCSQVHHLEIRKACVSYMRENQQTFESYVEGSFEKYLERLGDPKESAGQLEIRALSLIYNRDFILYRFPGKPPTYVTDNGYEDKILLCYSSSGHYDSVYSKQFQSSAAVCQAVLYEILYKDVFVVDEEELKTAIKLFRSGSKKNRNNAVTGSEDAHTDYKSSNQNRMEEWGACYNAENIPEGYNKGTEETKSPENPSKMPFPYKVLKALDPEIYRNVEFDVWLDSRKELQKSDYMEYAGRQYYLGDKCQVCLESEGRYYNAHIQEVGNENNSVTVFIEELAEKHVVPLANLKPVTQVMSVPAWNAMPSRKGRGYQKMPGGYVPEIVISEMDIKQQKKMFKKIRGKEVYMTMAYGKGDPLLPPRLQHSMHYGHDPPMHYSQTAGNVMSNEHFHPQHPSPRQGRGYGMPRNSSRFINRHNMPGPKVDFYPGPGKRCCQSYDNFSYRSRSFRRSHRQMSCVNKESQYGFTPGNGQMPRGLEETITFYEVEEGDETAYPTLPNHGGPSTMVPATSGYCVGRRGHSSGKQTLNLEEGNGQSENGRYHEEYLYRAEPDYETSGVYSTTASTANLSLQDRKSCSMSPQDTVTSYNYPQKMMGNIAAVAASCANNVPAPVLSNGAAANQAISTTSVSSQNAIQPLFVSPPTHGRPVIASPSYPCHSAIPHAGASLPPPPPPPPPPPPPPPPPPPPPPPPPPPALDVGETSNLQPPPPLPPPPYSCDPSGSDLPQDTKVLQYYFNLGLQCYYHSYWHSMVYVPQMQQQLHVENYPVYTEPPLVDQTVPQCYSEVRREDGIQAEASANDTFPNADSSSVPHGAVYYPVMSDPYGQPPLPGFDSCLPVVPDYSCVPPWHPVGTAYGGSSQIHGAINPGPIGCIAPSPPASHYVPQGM
The method, boiled down: (§1)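 Average log2 ratios of fragment over vehicle were obtained by unpaired t-test from global-median-normalised Spectronaut label-free quantities. Proteins with ≥2 unique peptides were included. HEK293T lysate (495 µg per sample) was treated in triplicate with fragment at 200 µM or vehicle for 3 h, then with Biotin-Ahx-Ub-VS at 0.5 µM final for 1 h, and labelled DUBs were NeutrAvidin-enriched and run by diaPASEF LC-MS/MS.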

The next assay deals with ATXN3 (UniProt P54252). The essentials: as §1
Sequence of ATXN3 (P54252 whole entry): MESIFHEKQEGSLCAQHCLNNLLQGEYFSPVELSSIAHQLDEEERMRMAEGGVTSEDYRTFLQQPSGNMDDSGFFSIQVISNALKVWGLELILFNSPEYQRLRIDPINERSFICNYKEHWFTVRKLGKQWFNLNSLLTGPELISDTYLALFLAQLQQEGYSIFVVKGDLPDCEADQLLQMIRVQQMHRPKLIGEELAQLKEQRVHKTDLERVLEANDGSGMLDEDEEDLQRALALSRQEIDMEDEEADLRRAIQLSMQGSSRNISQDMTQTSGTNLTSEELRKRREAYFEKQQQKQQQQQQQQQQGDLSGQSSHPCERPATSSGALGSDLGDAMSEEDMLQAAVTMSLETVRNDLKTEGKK
Another assay concerns the target T2, BAP1 (UniProt Q92560).
T2 sequence (whole entry): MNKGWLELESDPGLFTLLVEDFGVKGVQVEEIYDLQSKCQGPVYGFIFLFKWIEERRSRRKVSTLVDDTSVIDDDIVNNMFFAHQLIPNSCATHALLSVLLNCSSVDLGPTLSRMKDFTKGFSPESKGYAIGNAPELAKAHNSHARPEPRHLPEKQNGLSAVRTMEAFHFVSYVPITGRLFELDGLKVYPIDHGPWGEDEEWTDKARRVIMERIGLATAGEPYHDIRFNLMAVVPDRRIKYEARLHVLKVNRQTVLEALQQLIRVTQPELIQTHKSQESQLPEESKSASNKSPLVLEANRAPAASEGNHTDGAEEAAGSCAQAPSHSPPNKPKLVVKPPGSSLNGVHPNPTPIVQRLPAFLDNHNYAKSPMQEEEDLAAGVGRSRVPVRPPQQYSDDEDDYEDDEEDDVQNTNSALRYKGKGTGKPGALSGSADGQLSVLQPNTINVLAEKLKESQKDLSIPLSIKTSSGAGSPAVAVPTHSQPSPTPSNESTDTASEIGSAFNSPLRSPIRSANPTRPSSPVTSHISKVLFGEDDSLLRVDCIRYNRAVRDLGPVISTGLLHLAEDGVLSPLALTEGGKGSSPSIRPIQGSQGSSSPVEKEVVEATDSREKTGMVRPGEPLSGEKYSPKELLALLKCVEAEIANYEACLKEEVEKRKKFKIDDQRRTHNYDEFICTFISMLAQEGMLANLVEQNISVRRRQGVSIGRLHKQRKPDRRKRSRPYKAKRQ
The essentials: as §1

A further assay concerns the target EIF3F (UniProt O00303). The method, boiled down: as §1
Another assay has as its target EIF3H (UniProt O15372). The method, boiled down:
as §1

The target of a further assay is T3, FAM105A (UniProt Q9NUU6).
T3 sequence (whole entry): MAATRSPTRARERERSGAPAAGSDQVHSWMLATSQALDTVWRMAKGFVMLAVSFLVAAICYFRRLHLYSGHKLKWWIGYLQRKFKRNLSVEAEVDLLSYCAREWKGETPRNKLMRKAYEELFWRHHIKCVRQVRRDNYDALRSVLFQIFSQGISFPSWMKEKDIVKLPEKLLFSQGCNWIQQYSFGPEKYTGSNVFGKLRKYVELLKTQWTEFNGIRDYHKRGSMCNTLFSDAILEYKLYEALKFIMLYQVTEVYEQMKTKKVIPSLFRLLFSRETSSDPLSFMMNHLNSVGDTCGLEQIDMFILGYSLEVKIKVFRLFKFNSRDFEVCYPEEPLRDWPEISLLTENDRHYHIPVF
The method, boiled down: as §1

The next assay deals with OTUB1 (UniProt Q96FW1). The essentials:
as §1

The target of a further assay is T4, OTUD4 (UniProt Q01804).
T4 sequence (whole entry): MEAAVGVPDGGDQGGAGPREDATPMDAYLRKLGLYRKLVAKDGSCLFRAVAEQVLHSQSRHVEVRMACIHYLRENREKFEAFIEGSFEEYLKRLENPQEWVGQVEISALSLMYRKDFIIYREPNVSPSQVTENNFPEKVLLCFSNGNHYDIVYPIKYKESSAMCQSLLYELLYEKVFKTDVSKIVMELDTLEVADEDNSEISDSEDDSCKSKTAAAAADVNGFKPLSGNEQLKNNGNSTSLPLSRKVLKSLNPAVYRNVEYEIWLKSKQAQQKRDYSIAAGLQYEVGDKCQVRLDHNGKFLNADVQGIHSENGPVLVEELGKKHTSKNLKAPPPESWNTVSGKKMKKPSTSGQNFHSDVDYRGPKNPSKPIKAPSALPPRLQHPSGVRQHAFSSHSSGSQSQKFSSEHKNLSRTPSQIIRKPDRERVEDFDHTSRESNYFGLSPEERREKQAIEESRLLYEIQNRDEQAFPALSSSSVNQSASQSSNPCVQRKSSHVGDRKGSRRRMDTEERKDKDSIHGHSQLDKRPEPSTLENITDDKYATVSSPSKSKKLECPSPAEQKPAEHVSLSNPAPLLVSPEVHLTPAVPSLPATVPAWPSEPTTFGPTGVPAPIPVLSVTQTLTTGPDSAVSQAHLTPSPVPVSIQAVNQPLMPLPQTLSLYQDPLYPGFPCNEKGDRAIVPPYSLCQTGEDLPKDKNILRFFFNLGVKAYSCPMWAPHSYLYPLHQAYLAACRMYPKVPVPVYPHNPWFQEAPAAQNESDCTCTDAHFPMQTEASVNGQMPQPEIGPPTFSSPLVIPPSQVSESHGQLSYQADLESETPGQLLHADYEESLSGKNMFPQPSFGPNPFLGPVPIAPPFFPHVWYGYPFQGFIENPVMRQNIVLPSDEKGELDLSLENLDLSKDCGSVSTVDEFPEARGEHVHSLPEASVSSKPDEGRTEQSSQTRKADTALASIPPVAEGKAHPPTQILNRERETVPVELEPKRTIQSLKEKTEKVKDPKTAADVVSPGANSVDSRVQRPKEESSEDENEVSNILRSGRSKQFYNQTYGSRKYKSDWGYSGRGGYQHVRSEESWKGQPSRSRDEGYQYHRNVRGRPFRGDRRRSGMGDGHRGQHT
The method, boiled down: as §1

The next assay concerns the target T5, OTUD5 (UniProt Q96G74).
T5 sequence (whole entry): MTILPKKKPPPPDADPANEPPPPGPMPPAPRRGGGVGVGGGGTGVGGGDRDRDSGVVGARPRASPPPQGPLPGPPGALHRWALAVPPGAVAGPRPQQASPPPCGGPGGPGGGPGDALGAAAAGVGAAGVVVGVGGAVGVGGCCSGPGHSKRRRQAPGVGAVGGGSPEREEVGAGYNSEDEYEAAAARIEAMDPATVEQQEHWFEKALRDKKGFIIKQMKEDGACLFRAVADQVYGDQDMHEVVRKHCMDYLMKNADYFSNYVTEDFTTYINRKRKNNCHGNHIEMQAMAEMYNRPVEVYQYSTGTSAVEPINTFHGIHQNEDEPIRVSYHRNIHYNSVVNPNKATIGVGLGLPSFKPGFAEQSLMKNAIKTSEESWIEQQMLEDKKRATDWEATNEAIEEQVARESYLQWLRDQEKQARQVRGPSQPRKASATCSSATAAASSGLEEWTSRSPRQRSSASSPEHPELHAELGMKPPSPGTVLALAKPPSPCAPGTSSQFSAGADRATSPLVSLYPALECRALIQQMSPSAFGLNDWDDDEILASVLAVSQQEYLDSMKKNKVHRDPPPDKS
The essentials: as §1

A number with no mark means an inactive call.

Sequence of OTUB1 (Q96FW1 whole entry): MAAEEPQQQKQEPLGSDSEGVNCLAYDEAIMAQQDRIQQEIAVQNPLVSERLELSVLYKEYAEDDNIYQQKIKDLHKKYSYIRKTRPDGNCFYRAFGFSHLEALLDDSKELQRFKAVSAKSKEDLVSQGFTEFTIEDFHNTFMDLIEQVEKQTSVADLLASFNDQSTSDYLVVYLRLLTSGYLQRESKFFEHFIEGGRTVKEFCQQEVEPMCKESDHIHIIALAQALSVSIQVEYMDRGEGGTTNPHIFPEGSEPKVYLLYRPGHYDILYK
Sequence of EIF3F (O00303 whole entry): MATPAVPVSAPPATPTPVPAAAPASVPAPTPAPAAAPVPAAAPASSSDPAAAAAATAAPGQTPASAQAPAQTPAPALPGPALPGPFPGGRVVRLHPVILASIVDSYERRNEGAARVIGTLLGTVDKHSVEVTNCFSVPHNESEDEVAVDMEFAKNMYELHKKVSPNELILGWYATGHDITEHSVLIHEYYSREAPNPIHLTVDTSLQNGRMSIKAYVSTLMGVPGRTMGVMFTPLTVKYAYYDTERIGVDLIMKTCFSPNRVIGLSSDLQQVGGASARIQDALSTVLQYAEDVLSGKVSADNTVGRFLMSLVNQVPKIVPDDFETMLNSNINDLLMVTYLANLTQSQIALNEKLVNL
Sequence of EIF3H (O15372 whole entry): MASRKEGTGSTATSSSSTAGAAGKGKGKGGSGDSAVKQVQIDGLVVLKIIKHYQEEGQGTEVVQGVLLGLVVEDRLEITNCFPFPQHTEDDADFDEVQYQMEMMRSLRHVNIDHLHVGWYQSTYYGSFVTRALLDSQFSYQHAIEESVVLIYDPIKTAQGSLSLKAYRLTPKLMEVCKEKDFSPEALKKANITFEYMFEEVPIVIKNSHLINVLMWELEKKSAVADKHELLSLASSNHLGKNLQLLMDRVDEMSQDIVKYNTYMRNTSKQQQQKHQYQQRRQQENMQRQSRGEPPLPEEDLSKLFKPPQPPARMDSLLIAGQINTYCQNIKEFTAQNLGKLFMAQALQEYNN

Take `N#Cc1cnn(-c2ccccc2)c1NC(=O)CCl`: the “log2 ratio of Biotin-Ahx-Ub-VS probe labelling” value (shortened to “log2 ratio”) with ALG13 is 0.0569; with ATXN3, -1.2 (active); in the assay with BAP1, -4.3 (active); with EIF3F, -0.258; with EIF3H it was 0.233; in the assay with FAM105A it was -0.0309. The results for the “log2 ratio” value in the assay with OTUB1, with OTUD4 and with OTUD5 were -0.0957, -0.641 and -0.526, respectively.
On to `O=C(CCl)Nc1ccccc1C(F)(F)F`, for which the “log2 ratio” value with ALG13 was 0.259; with ATXN3, -0.449; with BAP1, -2.61 (active); with EIF3F, -0.519; with EIF3H it was 0.185; in the assay with FAM105A, 0.257. Besides, the “log2 ratio” value is -0.144 in the assay with OTUB1, -0.356 in the assay with OTUD4 and -0.489 with OTUD5.
